# Measured values published in publication PMC4336329 (PLoS ONE, 2015).
# Hit rate of the full screen: of about 310,000 compounds, about 14,000 (4.5%) showed an effect of 50% or more. The effect is printed as a negative number. The entries come from a sample that favours strong results as a whole.
# Target: human ether-à-go-go-related gene (hERG) potassium channel (human, UniProt Q12809)
# Assay: primary screen, population patch clamp on CHO cells stably expressing hERG; higher = less effect of the substance
# 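Also: peak tail current of the secondary pulse compared with the same well before compound.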
# Sequence of human ether-à-go-go-related gene (hERG) potassium channel (Q12809 whole entry, looked up): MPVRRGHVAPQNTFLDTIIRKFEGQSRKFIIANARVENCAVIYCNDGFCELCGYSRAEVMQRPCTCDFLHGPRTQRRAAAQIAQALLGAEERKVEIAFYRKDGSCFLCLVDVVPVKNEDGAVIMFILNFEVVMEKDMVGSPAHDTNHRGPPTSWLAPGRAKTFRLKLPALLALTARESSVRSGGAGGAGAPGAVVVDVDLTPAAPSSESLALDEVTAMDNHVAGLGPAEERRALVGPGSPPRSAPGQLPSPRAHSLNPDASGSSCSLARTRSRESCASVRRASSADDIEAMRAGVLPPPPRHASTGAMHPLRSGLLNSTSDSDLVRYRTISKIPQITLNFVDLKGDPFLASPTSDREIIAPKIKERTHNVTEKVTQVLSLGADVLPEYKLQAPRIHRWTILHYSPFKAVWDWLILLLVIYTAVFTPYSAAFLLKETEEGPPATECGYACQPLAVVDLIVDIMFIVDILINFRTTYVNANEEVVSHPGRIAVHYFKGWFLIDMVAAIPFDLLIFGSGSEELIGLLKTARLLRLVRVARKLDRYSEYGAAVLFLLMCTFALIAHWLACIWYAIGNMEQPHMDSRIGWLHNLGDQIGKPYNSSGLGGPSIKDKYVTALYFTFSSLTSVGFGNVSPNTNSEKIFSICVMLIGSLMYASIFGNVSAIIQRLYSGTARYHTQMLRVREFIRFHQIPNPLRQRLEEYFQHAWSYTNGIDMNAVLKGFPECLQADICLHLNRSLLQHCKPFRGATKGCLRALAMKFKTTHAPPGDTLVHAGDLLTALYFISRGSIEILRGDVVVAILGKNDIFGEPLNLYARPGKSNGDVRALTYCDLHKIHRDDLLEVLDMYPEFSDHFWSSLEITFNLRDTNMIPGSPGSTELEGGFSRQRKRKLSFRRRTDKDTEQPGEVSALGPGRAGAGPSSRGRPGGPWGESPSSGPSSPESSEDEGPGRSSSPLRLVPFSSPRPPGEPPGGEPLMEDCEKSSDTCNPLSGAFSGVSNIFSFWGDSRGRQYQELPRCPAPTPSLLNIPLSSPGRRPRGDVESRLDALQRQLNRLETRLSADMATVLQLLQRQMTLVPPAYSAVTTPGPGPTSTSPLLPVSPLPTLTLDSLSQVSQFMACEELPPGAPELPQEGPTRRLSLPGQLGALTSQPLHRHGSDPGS
row,Structure (SMILES),"hERG current change (%, negative = inhibition) at 10uM [%]"
1,Cc1ccc(OCC(=O)N2CCN(Cc3ccc([N+](=O)[O-])cc3)CC2)cc1.O=C(O)C(=O)O,-81.2
2,O=C(NCCCn1ccnc1)/C(=C\c1cccnc1)NC(=O)c1cccc(Br)c1,-0.509
3,C(=C\c1ccccc1)/C=N/N1CCN(Cc2ccccc2)CC1,1.45
4,CN1CCN(CC(=O)Nc2cc(S(=O)(=O)N3CCOCC3)ccc2Cl)CC1,4.13
5,CCN(CC)c1ccc(NC(=O)c2cccnc2)c(C)c1,26.9
6,Cn1c(-c2cccc(Br)c2)cnc1NCc1cccnc1,-59.6
7,COc1ccc2c(=O)c3c(=O)n(Cc4ccco4)c(-c4ccccc4)nc3oc2c1,-32.2
8,CCCCNC(=O)N(O)C1N(/N=C/c2ccccc2F)C(=S)SC1(C)C (stereo not drawn),16.5
9,CCOc1ccccc1N1CCN(Cc2cn[nH]c2-c2ccc(F)cc2)CC1,-72.3
10,CN(C)CCCN(C(=O)/C=C/c1cccs1)c1nc2ccc(F)cc2s1.Cl,-41
11,COCCn1c(C)cc(C(=O)CSc2ccc3ccccc3n2)c1C,-0.727
12,C#CCNc1c2c(nc3ncnn13)CC(C)CC2 (stereo not drawn),-10.7
13,CC(=O)OC/C=C(\C)CCC=C(C)C,-0.25
14,COc1ccc(S(=O)(=O)N2CCCC(C(=O)NCc3ccccc3)C2)cc1 (stereo not drawn),23.7
15,O=S(Cc1cc(Oc2ccccc2)nc(-c2ccccc2)n1)c1ccccc1 (stereo not drawn),-7.69
16,CC(=O)N1CCN(CC(=O)Nc2ccccc2Sc2ccccc2)CC1,-59.5
17,CCc1cc(C(=O)OC)c(NC(=O)CSc2nccn2C)s1,-56.9
18,Cc1ccc(N2CC(C(=O)N3CCC(C(=O)Nc4nnc(C(C)C)s4)CC3)CC2=O)cc1 (stereo not drawn),10.7
19,Cn1c(SCC(=O)N2CCCCCC2)nc2c([nH]c3ccccc32)c1=O,6.91
20,CC1(C)Cc2nc(-c3ccccc3)nc(SCC(O)CO)c2CO1 (stereo not drawn),-15.8
21,CCOC(=O)CCCCC(=O)c1[nH]c(=O)[nH]c1CN1CCOCC1,20
22,COc1ccc(NC(=O)CCCn2c(=O)oc3ccccc32)cc1Cl,-12.9
23,Cc1cc(NC(=O)CSc2nc(CC(C)(C)C)nc3c2c(=O)n(C)c(=O)n3C)no1,4.05
24,CN(Cc1nc(Cc2cccc(C(F)(F)F)c2)no1)C1CC(C)(C)NC(C)(C)C1,-12.3

row,Structure (SMILES),"hERG current change (%, negative = inhibition) at 10uM [%]"
1,CN(CCCN1CCOCC1)C(=O)c1ccc2nc(Cc3cccc(Cl)c3)oc2c1,-6.26
2,COc1cccc(NC(=O)c2ccc(-c3ccccc3[N+](=O)[O-])o2)c1,-46.1
3,O=C(COC(=O)/C=C/c1ccccc1Cl)NC1CCCC1,14.6
4,Cc1ccc(CC(=O)Nc2ccc(S(=O)(=O)Nc3ncccn3)cc2)cc1,19.9
5,C=CCNC(=O)c1onc(CSc2ccc(Cl)cc2)c1C(=O)NCC=C,-36.6
6,Cc1ccc(NC(=O)CSc2nc(=O)cc(N)n2-c2ccccc2)cc1,20.3
7,COc1cc(CN2CCCC(CO)(Cc3ccccc3)C2)ccc1O (stereo not drawn),-17.6
8,CC[n+]1c(/C=C/C=C/c2ccc(N(C)C)cc2)sc2ccccc21.[O-][Cl+3]([O-])([O-])[O-],-73.4
9,Cc1ccccc1-n1ncc2c1CC(C)(C)CC2NC(=O)c1cn[nH]c1C (stereo not drawn),-6.22
10,CCOc1ccccc1C(=O)NC1CC2CCCC(C1)N2Cc1ccc(C)cc1 (stereo not drawn),-65.2
11,CCOC(=O)Cc1csc(NC(=O)CCCN2C(=O)c3ccccc3C2=O)n1,12.2
12,Cc1nn(-c2ccccc2)c(C)c1-c1cc(C(=O)N/N=C/c2cccnc2)[nH]n1,-18.7
13,CCN(CC(=O)Nc1ccccc1OC)C(=O)c1cc(-c2ccccc2)nn1-c1ccccc1,-36.9
14,O=c1[nH]c(=O)n(Cc2ccccc2)c(O)c1/C=N/Nc1c(F)c(F)c(F)c(F)c1F,3.83
15,COc1cccc(N2CCN(Cc3nc(N)nc(Nc4ccccc4OC)n3)CC2)c1,-25.6
16,CCCCN(CCCNC(=O)C1CCN(S(=O)(=O)N2CCOCC2)CC1)c1ccccc1,-48.8
17,O=C1N/C(=C/c2ccc(N3CCOCC3)cc2)C(=O)N1Cc1ccc(F)cc1,22.1
18,COc1ccc(C(=O)c2cn[nH]c2-c2ccc(C)cc2O)cc1,-2.49
19,Cc1ccc(-n2c(=O)[nH]cc(C(=O)Nc3ccc4c(c3)OCCO4)c2=O)cc1C,-5.33
20,O=[N+]([O-])c1ccc(/C=N/Nc2nc(N3CCCCC3)nc(N3CCCCC3)n2)o1,-18.1
21,COc1cc(/C=N/Nc2nc3ccccc3[nH]2)cc(OC)c1O,-55.9
22,O=C(N/N=C/c1cc([N+](=O)[O-])ccc1O)C1CC1,9.47
23,COc1ccc(-n2c(SCC(=O)Nc3cc(C)on3)nc3c(c2=O)SCC3)cc1,12.1
24,Cc1cccnc1CN1CCN(Cc2nc(C(c3ccccc3)c3ccccc3)no2)CC1,-56.2

row,Structure (SMILES),"hERG current change (%, negative = inhibition) at 10uM [%]"
1,COc1ccc(C(=O)N2CCC(n3c(C)nc4cc(F)ccc43)CC2)cc1,-73.4
2,CCc1ccccc1NC(=S)N(CCN(C)C)C(C)c1cccnc1 (stereo not drawn),-7.25
3,COc1ccc(/C(O)=C2/C(=O)C(=O)N(CCN(C)C)C2c2ccc(OC)c(OC)c2)c(C)c1 (stereo not drawn),11
4,Cc1ccc(NC(=O)c2sc(Cl)nc2-c2ccccc2)cc1C,3.94
5,CN(Cc1ccc(Cl)s1)C(=O)CNC(=O)CNC(=O)c1ccc(Cl)cc1Cl,-56.8
6,CN(C)CCCNC(=O)c1ccc(Cl)c(S(=O)(=O)N(C)c2ccccc2)c1.Cl,-35
7,CCCCCC(=O)N1CC2(CC(c3cccc(NC(=O)CC)c3)=NO2)C[C@H]1C(N)=O (stereo partly drawn),-11.6
8,CC(C)=CCN1CCN(Cc2ccc(Oc3ncccn3)cc2)CC1CCO (stereo not drawn),9.1
9,Cn1nnnc1SCc1nc2scc(-c3ccccc3)c2c(=O)[nH]1,-3.59
10,CCOC(=O)CSc1nc2sc3c(c2c(=O)[nH]1)CC(C)(C)OC3,0.154
11,COc1ccc(CCn2c(=N)c(C(=O)NC3CCCC3)cc3c(=O)n4ccccc4nc32)cc1OC,-79.2
12,CCOC(=O)C1(CCOc2ccccc2)CCN(Cc2cccn2-c2cccnc2)CC1,-51.8
13,O=C(NCCO)N1c2ccccc2Sc2ccccc21,5.99
14,CN1CCCC2(CCCN(Cc3nc(Cc4cccc(C(F)(F)F)c4)no3)C2)C1 (stereo not drawn),-45.2
15,Cc1ccc(NC(=O)/C(=C/c2ccc([N+](=O)[O-])cc2)NC(=O)c2ccccc2)cc1,-12
16,COc1ccc(/C=C2/C(=O)NC(=S)N(C3CC3)C2=O)cc1CN1C(=O)c2ccccc2C1=O,-8.62
17,NC(=O)COc1cccc(/C=N/NC(=O)c2ccc(-n3cccc3)cc2)c1,13.5
18,CC(C)n1c(SCC(=O)Nc2ccc(F)cc2)nnc1C1CC1,-50.1
19,CN(c1ccccc1)S(=O)(=O)c1cccc(NC(=O)CSc2nnc(C3CC3)n2C)c1,-30.9
20,Cc1ccc(C(=O)N/C(=C\c2sccc2C)C(=O)NCc2ccncc2)cc1,-30.5
21,CCOC(=O)c1cc(C(C)=O)c(=O)[nH]c1C,12
22,O=C(C1=C[C@@H](C2CCCCC2)C[C@@H](OCc2ccc(CO)cc2)O1)N1CCN(Cc2ccccc2)CC1,-25.4
23,Cc1ccc(N2CCCn3c2cc(C)c(C#N)c3=O)cc1C,-21.4
24,O=C(CSc1nnc2ccc(-c3cccnc3)nn12)Nc1ccccc1F,-39.2

row,Structure (SMILES),"hERG current change (%, negative = inhibition) at 10uM [%]"
1,Cn1cc(C=C2C(=O)OC3(CCCCC3)OC2=O)c2ccccc21,9.19
2,Cn1c2ccccc2c2nnc(SCC(N)=O)nc21,-7.5
3,COCCNC(=O)CSc1nc2ccccc2c(=O)n1CC1CCCO1 (stereo not drawn),-11.9
4,CCC(/C=C1\Sc2ccc(OC)cc2N1CCO)=C\c1sc2ccc(OC)cc2[n+]1CCO.[Cl-],-72.9
5,CN(C)S(=O)(=O)Oc1ccc(Cl)cc1C(=O)Nc1ccc(F)cc1F,-3.01
6,Cc1ccc(OCCn2cnc3cc([N+](=O)[O-])ccc3c2=O)cc1,-8.19
7,CCCc1nnc(SCC(=O)Nc2ccc(OC)cc2)o1,28.8
8,CCC(Sc1nc2ccncc2[nH]1)C(=O)Nc1cc(Cl)ccc1C (stereo not drawn),-44.3
9,O=C1CC(c2ccccc2)CC(=O)C1CS(=O)(=O)c1ccccc1 (stereo not drawn),18.1
10,CC(C)CNC(=O)CSc1ccc(Cl)cc1,-3.84
11,COc1ccc(CCC(=O)N(C)CC(=O)Nc2ccc(Cl)c(C(F)(F)F)c2)cc1,22.2
12,CCc1nc2ccc(C(=O)N3CCN(c4ccc(Cl)cc4)CC3)cc2nc1CC,-6.46
13,CCc1cccc(C)c1NC(=O)C1C2CCC(O2)C1C(=O)O (stereo not drawn),18.8
14,O=C(OCC(=O)N1CCOCC1)c1ccccc1Cc1ccccc1,-35.2
15,Nc1ccc(C(=O)OCC(=O)NC2CCS(=O)(=O)C2)cc1[N+](=O)[O-] (stereo not drawn),-3.78
16,O=c1c2ccccc2oc2cc(NCCCn3ccnc3)ccc12,-60.9
17,Cc1ccc(OCc2cc(C(=O)NC(C)Cc3cccc(C)n3)no2)cn1 (stereo not drawn),17.8
18,O=C1Nc2ccccc2S/C1=C/Nc1cccc(Cl)c1,-3.01
19,Cc1nc(CCNC(=O)CC2C(=O)NCCN2Cc2ccoc2)nc2c1CCCC2 (stereo not drawn),-36.7
20,CCn1c(C(=O)NCc2cccnc2)cc2sc(Cl)cc21,-57.2
21,CC(C)C(O)(C#CCN1CCCCC1)C(C)C,-1.16
